Laboratory results as given in PubChem BioAssay (Tox21).
“And” between values parts separate entries of the source, which are not always exact repeats. Equal entries are not always repeated. Records with an inconclusive call do not appear. Entries that show only a call come without a potency. The source holds several records for some structures; these can differ, active in one and inactive in another. The source made the active and inactive calls. Unless noted, calls come from the whole dose curve.

Key:
[1] = Nuclear factor erythroid 2-related factor 2/antioxidant responsive element (Nrf2/ARE) small molecule agonists: qHTS cell viability counter screen in human keratinocytes (AID 1919968; active = well fitted curve in the direction sought with a large enough effect in the repeat runs; an effect the other way counts as inactive or inconclusive; note: nearly all actives have a fitted effect of over 55% in size; note: potency is the fitted concentration of half-maximal effect)
Summary of the method: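 Parallel cytotoxicity read: KeratinoSens HaCaT cells, compound treatment 23 h, viability by CellTiter-Fluor fluorescence 1 h post-reagent.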

[2] = Nuclear factor erythroid 2-related factor 2/antioxidant responsive element (Nrf2/ARE) small molecule agonists: luciferase reporter gene qHTS assay in human keratinocytes (AID 1919969); note: nearly all actives have a fitted effect of over 35% in size; note: potency is the fitted concentration of half-maximal effect
[3] = biological target: Gonadotropin-releasing hormone receptor (Homo sapiens) (UniProt P30968); experiment: Human gonadotropin-releasing hormone receptor (GnRHR) small molecule agonists, calcium flux assay in GnRHR-HEK293 cells (AID 1920063); note: nearly all actives have a fitted effect of over 35% in size
Gonadotropin-releasing hormone receptor (Homo sapiens), sequence (P30968 whole entry, looked up): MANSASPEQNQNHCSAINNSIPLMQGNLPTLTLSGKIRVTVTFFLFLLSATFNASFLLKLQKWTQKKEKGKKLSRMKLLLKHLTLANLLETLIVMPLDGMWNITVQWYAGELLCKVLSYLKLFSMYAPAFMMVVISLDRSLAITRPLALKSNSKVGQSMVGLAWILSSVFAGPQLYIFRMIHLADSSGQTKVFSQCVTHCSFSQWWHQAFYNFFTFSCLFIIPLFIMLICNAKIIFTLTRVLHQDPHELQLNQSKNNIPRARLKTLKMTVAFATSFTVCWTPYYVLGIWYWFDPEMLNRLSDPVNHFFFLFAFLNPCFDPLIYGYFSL
Summary of the method: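 Calcium flux, agonist mode, human GnRHR stably integrated in HEK293; dye 1 h at 37 C before compound; Ex/Em=480/540 kinetic read, 3 min; 15 concentrations, triplicate.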

[4] = biological target: KiSS-1 receptor (Homo sapiens) (UniProt Q969F8); experiment: Human kisspeptin (KISS1R) small molecule agonists, calcium flux assay in KISS1R-HEK293 cells (AID 1920064; active = well fitted curve in the direction sought with a large enough effect in the repeat runs; an effect the other way counts as inactive or inconclusive)
KiSS-1 receptor (Homo sapiens), sequence (Q969F8 whole entry, looked up): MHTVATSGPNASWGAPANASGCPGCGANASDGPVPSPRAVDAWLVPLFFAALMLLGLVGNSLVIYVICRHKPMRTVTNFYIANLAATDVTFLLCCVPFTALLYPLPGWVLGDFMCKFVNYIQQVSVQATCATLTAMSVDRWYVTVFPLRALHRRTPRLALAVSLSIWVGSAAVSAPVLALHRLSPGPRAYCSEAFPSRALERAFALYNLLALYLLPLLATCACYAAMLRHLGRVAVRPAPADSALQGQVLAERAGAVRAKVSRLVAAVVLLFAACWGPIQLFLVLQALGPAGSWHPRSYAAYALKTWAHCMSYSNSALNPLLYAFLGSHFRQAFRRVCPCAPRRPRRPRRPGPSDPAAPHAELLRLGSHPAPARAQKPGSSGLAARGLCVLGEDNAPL
Summary of the method: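 Triplicate 15-concentration series were applied to dye-loaded human KISS1R HEK293 cells, and agonist-evoked calcium fluorescence was captured for 3 min.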

[5] = G protein-coupled receptor (GPCR) small molecule agonists, calcium flux assay: HEK293 wild type cell line counter screen (AID 1920065)
Summary of the method: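 Non-specific calcium responders were flagged by adding DMSO-dissolved compounds to dye-loaded cells and reading 480/540 nm fluorescence each second for 3 min; ATP served as positive control.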

[6] = p53 small molecule agonists, cell-based qHTS assay with human liver microsomes (AID 1963577); note: potency is the fitted concentration of half-maximal effect
Summary of the method: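 Compounds act here after metabolic activation: human liver microsomes and NADPH, both at 0.5 mg/mL final, were co-added to p53RE-bla cells. Incubation ran 16 h at 37 C, followed by LiveBLAzer detection.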

[7] = p53 small molecule agonists, cell-based qHTS assay (AID 1963582; active = well fitted activation curve with a large enough effect in the signal ratio in the repeat runs, not every such curve was filed as active; the % refers to the signal ratio)
Summary of the method: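 Beta-lactamase reporter cells (p53RE-bla) treated with compounds for 16 h at 37 C; FRET substrate, 2 h, room temperature; fluorescence intensity.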

[8] = biological target: 5-hydroxytryptamine receptor 2A (Homo sapiens) (UniProt P28223); experiment: 5-hydroxytryptamine receptor 2A (HTR2A) small molecule antagonists, cell-based qHTS assay (AID 1963586); note: nearly all actives have a fitted effect of over 45% in size
5-hydroxytryptamine receptor 2A (Homo sapiens), sequence (P28223 whole entry, looked up): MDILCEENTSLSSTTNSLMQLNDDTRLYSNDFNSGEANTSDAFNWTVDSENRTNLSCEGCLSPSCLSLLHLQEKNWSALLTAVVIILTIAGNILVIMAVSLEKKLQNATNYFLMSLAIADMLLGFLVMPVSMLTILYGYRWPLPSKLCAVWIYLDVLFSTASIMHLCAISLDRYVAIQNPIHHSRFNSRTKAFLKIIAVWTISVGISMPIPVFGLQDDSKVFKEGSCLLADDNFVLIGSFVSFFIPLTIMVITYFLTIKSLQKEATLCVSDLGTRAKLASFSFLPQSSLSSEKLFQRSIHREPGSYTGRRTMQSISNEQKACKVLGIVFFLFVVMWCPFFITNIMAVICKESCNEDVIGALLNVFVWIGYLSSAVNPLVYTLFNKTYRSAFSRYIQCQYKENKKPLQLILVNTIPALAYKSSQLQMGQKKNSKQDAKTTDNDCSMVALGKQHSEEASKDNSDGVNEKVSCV
Summary of the method: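 CHO cells stably expressing human HTR2A were plated for 18 h at 37 C, then loaded with calcium dye for 1 h. Compounds were preincubated 5 min at room temperature before DOI (4 nM solution) was added. Kinetic fluorescence was read for 3 min.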

[9] = biological target: 5-hydroxytryptamine receptor 2A (Homo sapiens) (UniProt P28223); experiment: 5-hydroxytryptamine receptor 2A (HTR2A) small molecule agonists, cell-based qHTS assay (AID 1963587); note: nearly all actives have a fitted effect of over 30% in size; note: potency is the fitted concentration of half-maximal effect
Summary of the method: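 Kinetic calcium-flux fluorescence (2 min, 1 sec intervals) after compound addition in agonist mode. HTR2A-CHO cells were cultured 18 h, then dye-loaded 1 h at 37 C.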

[10] = biological target: Muscarinic acetylcholine receptor M1 (Homo sapiens) (UniProt P11229); experiment: Cholinergic receptor muscarinic 1 (CHRM1) small molecule agonists, cell-based qHTS assay (AID 1963589); note: nearly all actives have a fitted effect of over 35% in size
Muscarinic acetylcholine receptor M1 (Homo sapiens), sequence (P11229 whole entry, looked up): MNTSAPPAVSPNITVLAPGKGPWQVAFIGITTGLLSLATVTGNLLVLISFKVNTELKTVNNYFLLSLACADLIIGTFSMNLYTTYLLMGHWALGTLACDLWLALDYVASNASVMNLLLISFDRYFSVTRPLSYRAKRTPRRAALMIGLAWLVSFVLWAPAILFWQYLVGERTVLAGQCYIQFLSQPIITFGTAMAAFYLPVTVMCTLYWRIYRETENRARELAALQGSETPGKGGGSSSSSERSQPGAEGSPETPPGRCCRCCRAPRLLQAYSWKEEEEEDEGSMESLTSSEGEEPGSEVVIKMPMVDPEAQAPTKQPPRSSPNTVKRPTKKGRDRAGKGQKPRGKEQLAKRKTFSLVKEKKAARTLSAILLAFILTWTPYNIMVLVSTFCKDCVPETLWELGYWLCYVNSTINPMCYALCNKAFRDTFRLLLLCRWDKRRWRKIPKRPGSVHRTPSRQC
Summary of the method: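 qHTS, 15-point titration, 3 independent runs: compounds pin-transferred onto dye-loaded CHRM1-CHO cells (human M1), calcium fluorescence followed every second to detect agonism.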

[11] = biological target: Beta-2 adrenergic receptor (Homo sapiens) (UniProt P07550); experiment: Adrenergic beta2 receptor (ADRB2) small molecule antagonists, cell-based qHTS assay (AID 1963592); note: series mostly up to about 92 µM; nearly all actives have a fitted effect of over 50% in size
Beta-2 adrenergic receptor (Homo sapiens), sequence (P07550 whole entry, looked up): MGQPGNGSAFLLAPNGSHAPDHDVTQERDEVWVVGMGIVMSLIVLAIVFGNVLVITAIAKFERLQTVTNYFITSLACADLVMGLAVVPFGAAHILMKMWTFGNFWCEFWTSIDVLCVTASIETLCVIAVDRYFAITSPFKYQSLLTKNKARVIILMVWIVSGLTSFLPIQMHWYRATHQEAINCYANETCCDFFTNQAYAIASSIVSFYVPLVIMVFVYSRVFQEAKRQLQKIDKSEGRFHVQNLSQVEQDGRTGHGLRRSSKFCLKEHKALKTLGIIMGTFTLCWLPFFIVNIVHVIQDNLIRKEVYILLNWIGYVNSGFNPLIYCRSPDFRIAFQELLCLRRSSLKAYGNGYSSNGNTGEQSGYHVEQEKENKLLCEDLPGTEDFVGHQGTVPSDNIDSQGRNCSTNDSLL
Summary of the method: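 Assay format: CHO-ADRB2 cells, 18-20hr seeding at 37C/5% CO2, then compound plus 1nM isoproterenol agonist mix for 0.5hr RT. Homogeneous time-resolved fluorescence cAMP detection after 1hr, expressed as 665/615 nm ratio.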

[12] = biological target: D(2) dopamine receptor (Homo sapiens) (UniProt P14416); experiment: Dopamine D2 receptor (DRD2) small molecule agonists, cell-based qHTS assay (AID 1963594); note: nearly all actives have a fitted effect of over 35% in size
D(2) dopamine receptor (Homo sapiens), sequence (P14416 whole entry, looked up): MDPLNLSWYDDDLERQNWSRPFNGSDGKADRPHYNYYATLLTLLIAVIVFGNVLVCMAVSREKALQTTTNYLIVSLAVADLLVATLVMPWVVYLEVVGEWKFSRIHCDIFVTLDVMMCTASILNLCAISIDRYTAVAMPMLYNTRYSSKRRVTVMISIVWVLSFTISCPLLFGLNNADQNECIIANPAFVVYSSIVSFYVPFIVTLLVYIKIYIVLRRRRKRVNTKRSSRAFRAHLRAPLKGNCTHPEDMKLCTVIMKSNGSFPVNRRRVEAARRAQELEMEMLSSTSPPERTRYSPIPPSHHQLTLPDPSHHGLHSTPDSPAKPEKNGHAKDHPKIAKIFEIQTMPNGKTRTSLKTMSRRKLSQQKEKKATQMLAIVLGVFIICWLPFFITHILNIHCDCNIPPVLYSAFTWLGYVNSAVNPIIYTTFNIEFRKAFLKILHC
Summary of the method: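 cAMP accumulation in DRD2-HEK293 cells measured by HTRF after 1 h detection; compounds added 10 min before NKH477 (200nM […]) forskolin-analogue stimulation, 30 min at room temperature, with Ro20-1724 present at 0.1 mM final.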

[13] = biological target: D(2) dopamine receptor (Homo sapiens) (UniProt P14416); experiment: Dopamine D2 receptor (DRD2) small molecule antagonists, cell-based qHTS assay (AID 1963595; active = well fitted inhibition curve with a large enough effect in the signal ratio in the repeat runs, with a control signal flat; the % refers to the signal ratio)
Summary of the method: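 HTRF cAMP read-out at 665 and 620 nm emission (340 nm excitation). Antagonist mode: compounds were tested against 12 nM quinpirole in DRD2-HEK293 cells, with 200 nM NKH477 raising cAMP and 0.1 mM Ro20-1724 blocking its breakdown.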

[14] = p53 small molecule agonists, cell-based qHTS assay with human liver microsomes: qHTS cell viability counter screen (AID 1963579); note: nearly all actives have a fitted effect of over 45% in size
Summary of the method: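 Cells carrying the p53 response-element beta-lactamase reporter are treated for 16 h at 37 C with test compounds in the presence of human liver microsomes and NADPH (both 0.5 mg/mL final); ATP-based CellTiter-Glo luminescence then reports viability.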

[15] = p53 small molecule agonists, cell-based qHTS assay with rat liver microsomes: qHTS cell viability counter screen (AID 1963580); note: nearly all actives have a fitted effect of over 45% in size
Summary of the method: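 Rat liver microsome (0.5 mg/mL final) and NADPH (0.5 mg/mL final) co-incubation with compounds for 16 h at 37 C on HCT-116 p53RE-bla cells; cytotoxicity taken from intracellular ATP luminescence.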

[16] = p53 small molecule agonists, cell-based qHTS assay: qHTS cell viability counter screen (AID 1963581); note: nearly all actives have a fitted effect of over 45% in size
Summary of the method: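 Multiplexed with the reporter read, a CellTiter-Glo step (30 min, room temperature) gauges ATP-based viability of HCT-116 p53RE-bla cells after 16 h compound incubation at 37 C.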

[17] = biological target: Muscarinic acetylcholine receptor M1 (Homo sapiens) (UniProt P11229); experiment: Cholinergic receptor muscarinic 1 (CHRM1) small molecule antagonists, cell-based qHTS assay (AID 1963588); note: nearly all actives have a fitted effect of over 40% in size
Summary of the method: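 Compounds were tested at 15 concentrations in three independent runs. Dye-loaded CHRM1-CHO cells were exposed 5 min at room temperature before stimulation by acetylcholine added at 50nM. Intracellular calcium was read kinetically on FDSS for 3 min.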

[18] = cAMP Responsive Elements (CRE) small molecule agonists, cell-based qHTS assay (AID 1963590)
Summary of the method: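 Quantitative HTS for CRE agonists: HEK 293T CRE-bla cells, overnight plating, 3 h compound incubation at 37 C/5% CO2, then 2 h room-temperature LiveBLAzer B/G FRET substrate loading.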

[19] = cAMP Responsive Elements (CRE) small molecule antagonists, cell-based qHTS assay (AID 1963591; active = well fitted inhibition curve with a large enough effect in the signal ratio in the repeat runs, not every such curve was filed as active; the % refers to the signal ratio; note: potency is the fitted concentration of half-maximal effect)
Summary of the method: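 Fluorescence intensity from cleaved LiveBLAzer B/G substrate (2 h, room temperature) quantified CRE-bla activity in HEK 293T cells exposed 3 h to compound with 0.25 uM final NKH477.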

[20] = biological target: Beta-2 adrenergic receptor (Homo sapiens) (UniProt P07550); experiment: Adrenergic beta2 receptor (ADRB2) small molecule agonists, cell-based qHTS assay (AID 1963593);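 note: CHO cells stably overexpressing human ADRB2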
Summary of the method: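 CHO cells stably over-expressing ADRB2 were plated overnight at 37C, then dosed with compounds plus a stimulation mix containing 100uM IBMX and 25uM Ro-20-1724 for 0.5hr at room temperature. cAMP was measured by HTRF competition, 1hr.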

SMILES	Potency [1]	Potency [2]	Potency [3]	Potency [4]	Potency [5]	Potency [6]	Potency [7]	Potency [8]	Potency [9]	Potency [10]	Potency [11]	Potency [12]	Potency [13]	Potency [14]	Potency [15]	Potency [16]	Potency [17]	Potency [18]	Potency [19]	Potency [20]
CN(C)C(=S)SSC(=S)N(C)C	95.5 nM (active) and 137 nM (active) and 119 nM (active)	inactive and 96.9 nM (active)	inactive	inactive	inactive	inactive	inactive	inactive	inactive and 27.5 µM (active)	inactive	inactive	inactive	inactive							
O=C(O)C(Br)Br	inactive	inactive	inactive	inactive	inactive	inactive	inactive	inactive	inactive	inactive	inactive	inactive	inactive	inactive	inactive	inactive	inactive	inactive	inactive	inactive
CCOC(=O)N(C)N=O	inactive	inactive	inactive	inactive	inactive	inactive	inactive	inactive	inactive	inactive	inactive	inactive	inactive	inactive	inactive	inactive	inactive	inactive	inactive	
COP(=S)(OC)Oc1ccc(S(=O)(=O)N(C)C)cc1	inactive	inactive	inactive	inactive	inactive	1.29 µM (active)	inactive	inactive	inactive	inactive	inactive	inactive	inactive	inactive	inactive	inactive	inactive	inactive	inactive	inactive
OCc1ccco1	inactive	inactive	inactive	inactive	inactive	inactive	inactive	inactive	inactive	inactive	inactive	inactive	inactive	inactive	inactive	inactive	inactive	inactive	inactive	inactive
CCC(Cl)[N+](=O)[O-] (configuration not stated)	inactive	inactive	inactive	inactive	inactive	inactive	inactive	inactive	inactive	inactive	inactive	inactive	inactive		inactive	inactive	inactive	inactive	inactive	
O=c1n(Cl)c(=O)n(Cl)c(=O)n1Cl	inactive	inactive	inactive	inactive	inactive	inactive	inactive	inactive	inactive	inactive	inactive	inactive	inactive	inactive	inactive	inactive	inactive	inactive	inactive	inactive
BrCc1ccc(Br)cc1	inactive	inactive	inactive	inactive	inactive	inactive	inactive	inactive	inactive	inactive	inactive	inactive	inactive	inactive	inactive	inactive	inactive	inactive		inactive
CNC(=O)Oc1ccccc1OC(C)C	inactive	inactive	inactive	inactive	inactive	inactive	inactive	inactive	inactive	inactive	inactive	inactive	inactive	inactive	inactive	inactive		inactive	inactive	inactive
O=C(O)C1C2CCC(O2)C1C(=O)O (configuration not stated)	inactive	inactive	inactive	inactive	inactive	inactive	inactive	inactive	inactive		inactive	inactive	inactive		inactive		inactive	inactive	27.6 µM (active) and 49.9 µM (active)	inactive
CCC(C)Cl (configuration not stated)	inactive	inactive	inactive	inactive	inactive	inactive	inactive		inactive	inactive		inactive	inactive			inactive	inactive	inactive	inactive	
CC(C)(O)C#N	inactive	inactive	inactive	inactive	inactive	inactive	inactive	inactive	inactive	inactive	inactive	inactive	inactive	inactive	inactive	inactive	inactive	inactive	inactive	inactive
CCCCSP(=O)(SCCCC)SCCCC	inactive	inactive	inactive	inactive	inactive	inactive	inactive	inactive	inactive	inactive	inactive	inactive	inactive	inactive	inactive	inactive	inactive		inactive	
CC(C=O)Cc1ccc2c(c1)OCO2 (configuration not stated)	inactive	inactive	inactive	inactive	inactive	inactive	inactive	inactive	inactive	inactive	inactive	inactive	inactive	inactive	inactive	inactive	inactive	inactive	inactive	
